Measured values taken from PubChem BioAssay (NCI).
The panel holds about 79,000 compounds, 15% with a hit somewhere; the sample as a whole holds those more often. Calls of active or inactive are those of the source. Cut-off read from the data, not from the text of the source: active = growth inhibition above about 70%; inactive = the rest.

How the values were obtained:
[1] = NCI Yeast Anticancer Drug Screen. Data for the rad50 strain (AID 155);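 note: 0% = growth of vehicle-only cultures of the same strain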; conditions: S. cerevisiae rad50 strain growth inhibition; at 50.0 µM; hits give high values
Method in brief: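 A DNA repair-deficient yeast mutant serves as the test organism; compound-induced growth inhibition is calculated against vehicle-treated cells.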

[2] = NCI Yeast Anticancer Drug Screen. Data for the mec2-1 strain (AID 157); conditions: S. cerevisiae mec2-1 strain, at 50.0 µM, hits give high values
Method in brief: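 Each compound was tested on mec2-1 yeast, a strain altered in DNA damage repair or cell cycle control. Growth inhibition is reported relative to vehicle.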

[3] = NCI Yeast Anticancer Drug Screen. Data for the sgs1 mgt1 strain (AID 161);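 note: 0% = growth of cultures given vehicle only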; conditions: S. cerevisiae sgs1 mgt1 strain, at 50.0 µM, hits give high values
Method in brief: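 Inhibition of yeast growth, normalised to vehicle-treated controls, is reported for a strain bearing genetic alterations in DNA damage repair.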

[4] = NCI Yeast Anticancer Drug Screen. Data for the cln2 rad14 strain (AID 165);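 note: 0% = growth equal to vehicle treated cultures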; conditions: S. cerevisiae cln2 rad14 strain, at 50.0 µM, hits give high values
Method in brief: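 Test compounds were added to cln2 rad14 yeast cultures; inhibition of growth was then determined by comparison with vehicle treatment.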

[5] = NCI Yeast Anticancer Drug Screen. Data for the bub3 strain (AID 167); conditions: S. cerevisiae bub3 mutant strain, at 50.0 µM, hits give high values
Method in brief: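 Inhibition values come from growth of compound-treated mutant yeast normalised to vehicle-treated controls.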

[6] = NCI Yeast Anticancer Drug Screen. Data for the mlh1 rad18 strain (AID 175); conditions: S. cerevisiae mlh1 rad18 strain growth inhibition; at 50.0 µM; hits give high values
Method in brief: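 Inhibition values reflect reduced growth of mutant yeast versus vehicle-treated controls following compound exposure; the mutations affect DNA damage repair.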

Measured: growth inhibition

C#CCn1c(=O)c2ccccc2n(CC#C)c1=O
inactive: [1] -10.3% | [2] -1.6% | [3] -6.3% | [4] 15.8% | [5] 9.05% | [6] 23.9%

CC(C)(C)c1nc2c(o1)C(=Nc1ccc(F)cc1)c1ccccc1C2=O
inactive: [1] 8.6% | [2] 3.15% | [3] 14.7% | [4] 38.1% | [5] 0.65% | [6] -2.5%

CC(NNC(=S)N1CC2CCC(CC2)C1)c1cccc[n+]1[O-] (stereo not given)
active: [1] 93.1% | [3] 92.5% | [4] 84.7%
inactive: [2] 37.4% | [5] 48.8% | [6] 59.6%

CC(=O)Nc1ccc(O)c([N+](=O)[O-])c1
inactive: [1] 3.1% | [2] 3.3% | [3] 3.3% | [4] -36% | [5] -9.15% | [6] -11.4%

CCCCOC(=O)C(C)OP(=O)(OC(C)C(=O)OCCCC)OC(C)C(=O)OCCCC (stereo not given)
inactive: [1] -19.4% | [2] -5% | [3] 9.5% | [4] -26.1% | [5] -0.3% | [6] 16.2%

Nc1nc2c(nc(OCc3ccccc3)n2C2OC(CO)C(O)C2O)c(=O)[nH]1 (stereo not given)
inactive: [1] 23.5% | [2] 10.8% | [3] 2.65% | [4] 8.95% | [5] 0.5% | [6] 16.1%

N#Cc1sc2c(c1OC(=O)c1ccc(C(F)(F)F)cc1)c(=O)n(-c1ccccc1)c(=S)n2-c1ccccc1
inactive: [1] -11.9% | [2] 0.9% | [3] 1.05% | [4] 0.8% | [5] -6.2% | [6] 3.05%

COCCN(CCOC)C(=O)Nc1cccc(Cl)c1
inactive: [1] 30.4% | [2] 6.3% | [3] 15.9% | [4] 8.35% | [5] 5.45% | [6] 10.2%

COC(=O)C(=C/c1ccc(OC)cc1)/C(C(=O)O)=C(/C)c1ccccc1
inactive: [1] 9.9% | [2] 17.1% | [3] -14.2% | [4] -11.2% | [5] -18.6% | [6] -9.8%

CCC(=O)COC(C)=O
inactive: [1] -3.75% | [2] -22% | [3] -6.05% | [4] -2.35% | [5] -3.75% | [6] 0.95%

CCCNc1nc(Cl)nc2c1cnn2C
inactive: [1] 7.6% | [2] -8.4% | [3] 9.5% | [4] 1.25% | [5] 14.4% | [6] 6.95%

CC1C=CC(C(=O)Nc2ccc(Cl)c(Cl)c2)N1C (stereo not given)
inactive: [1] 1% | [2] 12.2% | [3] 7.6% | [4] -33.9% | [5] -11.9% | [6] 2.75%

CC(=O)OC1CCC2(C)C(=CC=C3C4CCC(=O)NC4(C)CCC32)C1 (stereo not given)
inactive: [1] 19.5% | [2] 0.25% | [3] 21.4% | [4] 11.1% | [5] -3.6% | [6] 2.35%

O=c1[nH]cc(CS)c(=O)[nH]1
inactive: [1] 28.4% | [2] 0.85% | [3] -7.95% | [4] 34% | [5] 51% | [6] 14.5%

CC(=O)CCC(CCCC(CCC(C)=O)[N+](=O)[O-])[N+](=O)[O-] (stereo not given)
inactive: [1] -7.3% | [2] 15.3% | [3] 0.9% | [4] -9.4% | [5] 13.9% | [6] 4.15%

CC(=O)c1cc(-c2ccccn2)c(=O)n2ccccc12
inactive: [1] 26.1% | [2] 15.5% | [3] -19.9% | [4] -0.3% | [5] 5.25% | [6] -4%

CN(C)Cc1cc(Cl)c(O)c(CN(C)C)c1
inactive: [1] -17.6% | [2] -43.5% | [3] -38.4% | [4] 23.7% | [5] -30.6% | [6] 15.1%

COc1cc2c(cc1OC)C(=O)Cc1ccc3c(c1CN(C)CC2)OCO3
inactive: [1] -19.9% | [2] -42.7% | [3] -21.7% | [4] 2.7% | [5] -40.5% | [6] -17.9%

COc1ccc2c(cnc3c4cc(OC)c(OC)cc4ccc23)c1
inactive: [1] 15.2% | [2] -0.85% | [3] 4.05% | [4] -4.9% | [5] 24.9% | [6] 3.6%

O=C(O)/C=C\C(=O)Nc1ccc2c(c1)-c1ccccc1C2
inactive: [1] -6.95% | [2] -16.4% | [3] -14.6% | [4] -22.4% | [5] -28.1% | [6] 2.15%
